SMILES strings stand for the structures. Inconclusive results are not listed. Calls of active or inactive are those of the source.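 How the source made its calls, unless noted: active means growth inhibition above 25% in both replicates, a cutoff set 3 SD above the mean; inconclusive means above 25% in only one replicate; inactive means the rest.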

Assay [1] is described as follows: reducers of endogenous Her2 protein level, primary screen, SKBR3 breast tumor cells, AlphaScreen, ATP viability (AID 461;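 active means Her2 level under about 52% in both replicate screens, with viability over 70% of control, limit read from the data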;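 on Her2 level: lower value means less Her2 protein in the cells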;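 on viability: percent of carrier control wells set as 100% viability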). Particulars: 18-24 h, measured here: SKBR3 viability, ATP luminescence, at 10 µM.
Assay [2] has as its target Receptor tyrosine-protein kinase erbB-2 (Homo sapiens) (UniProt P04626). The description is as above. Particulars: 18-24 h, at 10 µM, stronger effect = lower value.
A short description of assay [3]: SK-BR-3 cell growth inhibitors, pilot screen, 24 h, human (AID 572;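 active means viability at or below 10% of carrier control in both of two separate runs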;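 further: compound exposure lasted between 18 and 24 h rather than exactly 24 h; 100% = carrier-treated control wells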). Particulars: SK-BR-3 viability, CellTiter-Glo luminescence, at 10 µM, stronger effect = lower value. (In general: In ATP-based viability assays light output follows the ATP content of the culture.)
Assay [4] is described as follows: HUVEC growth inhibition – cell-based, human, primary screen (AID 575;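 active means viability at or below 30% in both replicate assays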;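 further: 100% = median of untreated cell wells with 0.1% DMSO on each plate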). Particulars: HUVEC proliferation, CellTiter-Glo luminescence, 72 h; at 10 µM; stronger effect = lower value.
A short description of assay [5]: growth inhibitors of H69AR lung tumor, primary screen, human, duplicate replicates (AID 580;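 active means viability at or under a set limit in both replicates, limit being median viability minus 3 SD, cut at about 48% in these data, passing the limit was not always enough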;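 further: 100% = mean luminescence of untreated wells and 0% = no signal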). The note with it: H69AR lung tumor cells viability, ATP luminescence, 72 h; at 10 µM; stronger effect = lower value.
A short description of assay [6]: reversal of MRP1-mediated doxorubicin resistance, pilot screen, H69AR cells, doxorubicin co-treatment (AID 601;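 active means viability loss from added drug above about 55%, and viability with drug at most 40%, in both replicates, limit read from the data, passing the limit was not always enough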). The note with it: CellTiter-Glo, 72 h, at 10 µM; for differential viability (reversal): stronger effect = higher value.
A short description of assay [7]: 384-well plate pilot, post-Golgi transport modulator project, inhibition of yeast transport mutant growth (AID 636; in the data active means inhibition above about 31%). Particulars: absorbance 615 nm, about 18 h, stronger effect = higher value.
Assay [8] is described as follows: growth suppression of yeast trafficking mutant, preliminary HTS, modulators of trafficking downstream of Golgi apparatus project, 1536-format plate, OD 615 nm (AID 637; in the data active means inhibition above about 30%). The note with it: yeast transport mutant growth, absorbance 615 nm, 18 h; stronger effect = higher value.
Assay [9] can be described thus: OD615 S. cerevisiae growth inhibition, permissive medium, pilot counter-assay, permissive growth control for S. cerevisiae lifespan shortening project (AID 705). The note with it: OD615, 24 h, at 10 µM, stronger effect = higher value.
Assay [10] in a line: Restrictive medium S. cerevisiae growth inhibition, OD615, pilot screen of yeast lifespan reduction project, restrictive growth control (AID 706;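 active means growth inhibition above a set limit, 3 SD over mean compound inhibition, in both replicates, cut at about 43% in these data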;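 further: modified DeaD lifespan yeast strain shifted to restrictive glucose medium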). Particulars: OD615, 48 h, at 10 µM, stronger effect = higher value.
Assay [11] can be described thus: viability gain of MRP-1-high H69AR cells under doxorubicin, pilot screen, MRP-1 activator project, CellTiter-Glo, duplicate (AID 807;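 active means viability increase at or above a cutoff of the median across tested compounds plus 3 SD, cut at about 8.5% in these data, passing the limit was not always enough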;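 further: compound pretreatment 18-22 h then 72 h combined with doxorubicin; 0% = doxorubicin alone and 100% = vehicle without doxorubicin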). Particulars: H69AR viability with doxorubicin, CellTiter-Glo luminescence; at 10 µM; stronger effect = higher value.
The nature of assay [12]: growth suppression of PTEN-deleted HCT116, pilot screen, cell-based, HCT116 clonal line, CellTiter-Glo (AID 824;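 active means viability at or below 27.92% in each of two runs, the all-compound median minus 4 SD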;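 further: 0% = 20 µM Hyamine control and 100% = vehicle cell control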). The note with it: 60 h, at 10 µM, stronger effect = lower value.
A short description of assay [13]: inhibitors of the yeast RAM network, pilot screen, dse1pr::URA3 reporter, 5-FOA selection (AID 869;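 active means inhibition over a set limit, the all-compound mean plus 3 SD, in both replicate runs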;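 further: 0% = DMSO wells with no growth and 100% = 10 µM 1-NA-PP1 with full growth; RAM network block rescues cells from 5-FOA so hits raise OD615 growth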). The note with it: S. cerevisiae dse1pr::URA3 5-FOA growth, OD615, 2 d; at 10 µM; stronger effect = higher value; strain carries analog-sensitive mutant Cbk1 kinase.
A short description of assay [14]: RAM signaling pathway blockade in yeast – S. cerevisiae, Pdr1DBD-CYC8 efflux-inhibited sensitized strain, primary screen (AID 1298;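 active means RAM network inhibition above 8.4% in each of two replicates, 3 SD over the compound average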;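 further: 0% = DMSO untreated cells without growth and 100% = 10 µM 1-NA-PP1 full growth; higher means more yeast growth rescued from 5-FOA killing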). The note with it: S. cerevisiae cbk1-as DSE1-URA3 strain, 5-FOA growth OD615, 2 d; at 50 µM; stronger effect = higher value.
A short description of assay [15]: growth suppression of beta-catenin knockout HCT116, pilot screen, human colon tumor cells (AID 823;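 active means cell viability at or below a set limit in both duplicate runs, the limit being the all-compound median minus 4 SD, cut at about 23% in these data, passing the limit was not always enough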;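 further: 0% = wells killed by 20 µM Hyamine and 100% = untreated DMSO cell wells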). The note with it: CellTiter-Glo, 60 h, at 10 µM, stronger effect = lower value.
Where [16] appears, read: H69AR cells + 2 uM doxorubicin, measured here: viability with 2 uM doxorubicin, stronger effect = lower value.
[17] abbreviates: H69AR cells, compound alone cytotoxicity.

Receptor tyrosine-protein kinase erbB-2 (Homo sapiens), sequence (P04626 whole entry, looked up): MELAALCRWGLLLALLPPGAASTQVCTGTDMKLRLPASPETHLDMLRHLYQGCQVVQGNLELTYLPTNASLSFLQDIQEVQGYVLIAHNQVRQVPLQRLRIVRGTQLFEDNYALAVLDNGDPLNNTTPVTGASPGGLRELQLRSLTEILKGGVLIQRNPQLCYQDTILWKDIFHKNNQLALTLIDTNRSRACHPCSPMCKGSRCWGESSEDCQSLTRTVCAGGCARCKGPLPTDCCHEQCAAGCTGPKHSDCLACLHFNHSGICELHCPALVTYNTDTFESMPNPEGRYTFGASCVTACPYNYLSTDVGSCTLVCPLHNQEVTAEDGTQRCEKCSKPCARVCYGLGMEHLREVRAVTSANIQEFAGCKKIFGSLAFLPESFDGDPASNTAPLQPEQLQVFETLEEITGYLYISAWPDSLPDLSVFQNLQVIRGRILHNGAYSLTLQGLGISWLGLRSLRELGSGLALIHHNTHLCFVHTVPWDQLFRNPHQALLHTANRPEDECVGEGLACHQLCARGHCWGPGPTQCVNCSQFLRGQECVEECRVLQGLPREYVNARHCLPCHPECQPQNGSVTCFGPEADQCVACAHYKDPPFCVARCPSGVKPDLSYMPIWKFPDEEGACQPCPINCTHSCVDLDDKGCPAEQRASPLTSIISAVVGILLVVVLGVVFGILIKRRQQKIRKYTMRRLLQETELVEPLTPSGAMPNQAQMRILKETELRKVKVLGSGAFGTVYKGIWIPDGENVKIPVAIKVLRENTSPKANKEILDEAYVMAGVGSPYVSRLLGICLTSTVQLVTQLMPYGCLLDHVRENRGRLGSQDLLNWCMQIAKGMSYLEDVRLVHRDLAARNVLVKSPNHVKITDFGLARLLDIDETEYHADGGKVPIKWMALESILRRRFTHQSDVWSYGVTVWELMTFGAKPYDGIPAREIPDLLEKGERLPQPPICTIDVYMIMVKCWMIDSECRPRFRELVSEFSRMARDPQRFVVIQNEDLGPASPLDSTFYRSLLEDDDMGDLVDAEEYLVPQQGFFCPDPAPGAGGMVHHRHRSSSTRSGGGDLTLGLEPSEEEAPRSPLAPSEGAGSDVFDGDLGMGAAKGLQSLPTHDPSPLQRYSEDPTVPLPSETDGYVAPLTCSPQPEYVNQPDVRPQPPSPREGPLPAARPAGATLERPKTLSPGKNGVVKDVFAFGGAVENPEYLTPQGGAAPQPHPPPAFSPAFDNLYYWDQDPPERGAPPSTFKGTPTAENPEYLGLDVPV

With `CCOC(=O)c1cc2c(=O)n3ccccc3nc2n(CCCOC)c1=NC(C)=O`, the viability in assay [1] is 90%; in assay [3], 90% (inactive); in [4] it was 109% (inactive); in assay [5] it was 94.2% (inactive); in assay [6] (setting [16]), 67.7%; in assay [6] (setting [17]), 94.2%. Moreover, the viability in [12] is 100% (inactive). In addition, the Her2 level in [2] was 94.5% (inactive). Moreover, the differential viability (reversal) in [6] (H69AR cells + 2 uM doxorubicin) is 26.5% (inactive). For the same compound, the results for the inhibition in assay [7], in assay [8] and in assay [13] were -5.48% (inactive), -0.48% (inactive) and 1.38% (inactive), respectively. Further, the values for the growth inhibition in assay [9] and in assay [10] were -6.91% (inactive) and -0.22% (inactive), respectively. Further, the viability increase in assay [11] was -4.92% (inactive). The RAM network inhibition in assay [14] is 6.83% (inactive).

Take `CCOc1ccc(-c2nnc3sc(-c4c(OC)cccc4OC)nn23)cc1`: the viability in assay [1] was 126%; in assay [3], 126% (inactive); in assay [4], 86.5% (inactive); in assay [5] it was 86.2% (inactive); in assay [6] (setting [16]), 84.8%; in assay [6] (setting [17]), 86.2%. In addition, the viability in assay [12] is 71.3% (inactive). The Her2 level in assay [2] is 84% (inactive). The differential viability (reversal) in assay [6] (H69AR cells + 2 uM doxorubicin) is 1.34% (inactive). For the same compound, the inhibition in [7] is -5.87% (inactive); in assay [8], 10.5% (inactive); in [13], 2.04% (inactive). Further, the growth inhibition in assay [9] is -0.61% (inactive); in assay [10] it was 8.15% (inactive). In assay [11], the viability increase was -5.89% (inactive). Moreover, the RAM network inhibition in [14] is 4.81% (inactive).

Consider `CN1C(=O)C(O)(CC(=O)c2ccc(F)cc2)c2cc(Br)ccc21` (stereo not given), for which the viability in assay [1] was 85.5%; in assay [3], 85.5% (inactive); in assay [4], 76.8% (inactive); in assay [5], 20.1% (active); in assay [6] (setting [16]), 50.9%; in assay [6] (setting [17]), 20.1%. The viability in [12] was 15.8% (active). Besides, the Her2 level in assay [2] is 86.5% (inactive). Besides, in assay [6] (H69AR cells + 2 uM doxorubicin), the differential viability (reversal) is -30.8% (inactive). Further, the inhibition in [7] is -5.2% (inactive); in [8], 2% (inactive); in [13], 1.45% (inactive). Besides, the growth inhibition in assay [9] is -8.62% (inactive); in assay [10], -8.46% (inactive). Moreover, the viability increase in assay [11] is -6.12% (inactive). Moreover, the RAM network inhibition in assay [14] was -0.67% (inactive).

As to `CCOC(=O)c1cc2c(=O)n3ccccc3nc2n(CC(C)C)c1=NC(=O)c1ccco1`, the viability in [1] is 84.5%; in assay [3], 84.5% (inactive); in [4], 70.4% (inactive); in assay [5] it was 7.19% (active); in assay [6] (setting [16]), 2.75%; in assay [6] (setting [17]), 7.19%. The viability in [12] is 37.7% (inactive). Besides, in assay [2], the Her2 level was 83% (inactive). Further, in assay [6] (H69AR cells + 2 uM doxorubicin), the differential viability (reversal) was 4.44% (inactive). The results for the inhibition in [7], in [8] and in assay [13] were -2.47% (inactive), -3.33% (inactive) and 0.955% (inactive), respectively. Further, the growth inhibition in assay [9] was 1.45% (inactive); in [10] it was 4.24% (inactive). The viability increase in assay [11] is -7.74% (inactive). In addition, in assay [14], the RAM network inhibition is 5.64% (inactive).

For the compound `CCN(CC)CCCN1C(=O)C(O)=C(C(=O)c2ccco2)C1c1ccc(C)o1` (stereo not given), the viability is 102% in assay [1]; 102% (inactive) in [3]; 102% (inactive) in [4]; 85.4% (inactive) in assay [5]; 86% in assay [6] (setting [16]); 85.4% in [6] (setting [17]). The viability in [15] was 97.4% (inactive). For the same compound, in [2], the Her2 level is 93.5% (inactive). In addition, the differential viability (reversal) in [6] (H69AR cells + 2 uM doxorubicin) was -0.59% (inactive). In addition, the inhibition in assay [7] is -6.89% (inactive); in assay [8], 7.94% (inactive); in assay [13], 0.395% (inactive). Besides, the growth inhibition in assay [9] was -11.8% (inactive); in assay [10], 14.4% (inactive). Also, the viability increase in [11] is -4.15% (inactive). In [14], the RAM network inhibition is 3.48% (inactive).

As for `O=C(CCNS(=O)(=O)c1cccc2nsnc12)Nc1ccc2c(c1)OCCO2`, the viability is 90.5% in assay [1]; 90.5% (inactive) in assay [3]; 88.7% (inactive) in assay [4]; 101% (inactive) in assay [5]; 88.5% in [6] (setting [16]); 101% in [6] (setting [17]). The viability in assay [12] was 98.9% (inactive). For the same compound, in assay [2], the Her2 level was 96% (inactive). Moreover, the differential viability (reversal) in assay [6] (H69AR cells + 2 uM doxorubicin) is 12.9% (inactive). Further, the inhibition in [7] was -7.95% (inactive); in [8] it was -1.11% (inactive); in assay [13] it was 2.37% (inactive). Further, the growth inhibition in assay [9] is -7.75% (inactive); in [10], -0.065% (inactive). In addition, in assay [11], the viability increase was -3.8% (inactive). Also, in [14], the RAM network inhibition is 4.76% (inactive).

Consider `O=C1CCCC2=C1C(c1cccs1)n1nc(SCc3ccccc3F)nc1N2` (stereo not given), for which the viability is 85% in assay [1]; 85% (inactive) in assay [3]; 65.5% (inactive) in assay [4]; 81.7% (inactive) in [5]; 15.6% in assay [6] (setting [16]); 81.7% in [6] (setting [17]). Besides, the viability in [12] was 68.4% (inactive). In addition, in [2], the Her2 level is 99.5% (inactive). The differential viability (reversal) in assay [6] (H69AR cells + 2 uM doxorubicin) is 66.1% (active). Also, the inhibition is -0.27% (inactive) in [7], 10.2% (inactive) in assay [8] and 1.23% (inactive) in assay [13]. For the same compound, the growth inhibition in [9] was -6.56% (inactive); in [10] it was -6.42% (inactive). The viability increase in assay [11] is -5.19% (inactive). Moreover, in assay [14], the RAM network inhibition was 3.02% (inactive).

With `CC1(C)CC(=O)CC(C2(O)C(=O)N(Cc3ccccc3)c3ccccc32)O1` (stereo not given), the viability in [1] was 99.5%; in [3] it was 99.5% (inactive); in assay [4], 78.3% (inactive); in assay [5] it was 44% (active); in assay [6] (setting [16]), 56.7%; in assay [6] (setting [17]), 44%. For the same compound, the viability in [12] was 44.2% (inactive). Also, the Her2 level in assay [2] was 82.5% (inactive). In assay [6] (H69AR cells + 2 uM doxorubicin), the differential viability (reversal) was -12.7% (inactive). Further, the inhibition in [7] was 1.2% (inactive); in assay [8], -4.75% (inactive); in assay [13], 1.98% (inactive). The growth inhibition in [9] is -7.38% (inactive); in assay [10], 4.87% (inactive). Also, the viability increase in assay [11] is -5.63% (inactive). Besides, the RAM network inhibition in [14] was 1.36% (inactive).

Turning to `Cc1ccc(S(=O)(=O)C(C#N)c2nc3ccccc3nc2N2CCCCC2)cc1` (stereo not given), the viability in assay [1] was 124%; in [3] it was 124% (inactive); in [4], 71.6% (inactive); in assay [5] it was 92% (inactive); in assay [6] (setting [16]) it was 94.7%; in assay [6] (setting [17]), 92%. Moreover, in assay [15], the viability was 93.8% (inactive). Further, the Her2 level in assay [2] is 99.5% (inactive). The differential viability (reversal) in assay [6] (H69AR cells + 2 uM doxorubicin) was -2.64% (inactive). For the same compound, the results for the inhibition in assay [7], in assay [8] and in assay [13] were -6.13% (inactive), 3.65% (inactive) and 2.7% (inactive), respectively. The values for the growth inhibition in assay [9] and in assay [10] were -26.9% (inactive) and 6.8% (inactive), respectively. The viability increase in [11] is -3.74% (inactive). Also, the RAM network inhibition in [14] was 5.83% (inactive).

`Cc1noc(C)c1CSc1ccccc1C(=O)N1CCN(c2ccccc2)CC1`: the viability is 87% in assay [1]; 87% (inactive) in assay [3]; 97.8% (inactive) in assay [4]; 82% (inactive) in assay [5]; 88.2% in [6] (setting [16]); 82% in assay [6] (setting [17]). Further, the viability in assay [12] was 72.3% (inactive). Further, the Her2 level in assay [2] is 86% (inactive). Also, in assay [6] (H69AR cells + 2 uM doxorubicin), the differential viability (reversal) is -6.2% (inactive). The inhibition is -4.46% (inactive) in assay [7], 5.57% (inactive) in assay [8] and 3.5% (inactive) in assay [13]. For the same compound, the growth inhibition was -11.9% (inactive) in assay [9] and -20% (inactive) in assay [10]. In [11], the viability increase was -2.25% (inactive). Besides, the RAM network inhibition in [14] is 4.4% (inactive).

In general, viability refers to a read-out of living cells in per cent, often relative to untreated cells. The term inhibition denotes the change of the read-out against control, counted positive when it falls.

These data come from PubChem BioAssay.
